For orientation: inhibition means the drop in the measured response relative to a control, in per cent.

The structures appear in SMILES notation. Out of some 300,000 compounds screened, about 480 (0.16%) were called active.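 How the source made its calls: active means inhibition over 29.93%, a cutoff 3 SD above the screen mean, later confirmed by dose response; inconclusive means inhibition over 29.93% but no dose response follow-up; inactive means inhibition at most 29.93% or unconfirmed.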 Only a sample is shown. Entries with a potency or affinity are not part of this list.

The assay can be described thus: inhibitors of PhoP regulon expression, primary screen, Salmonella Typhimurium, GFP reporter (AID 1863).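 Further: 0% = low Mg2+ inducing control and 100% = high Mg2+ repressing control.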 The following applies: S. Typhimurium PhoP-regulated promoter GFP reporter, 4 h; at 50 µM; active compounds read high.
For the compound `COc1ccc2cc(C(=O)C3CCCN(C(=O)c4cnn(C(C)C)c4)C3)ccc2c1` (centres undefined), the inhibition was 2.9% (inactive). Under `CN(CC(=O)Nc1ccc(F)cc1)C(=O)c1cccc(S(=O)(=O)N2CCN(c3ccccc3)CC2)c1` stands -1.79% (inactive); under `CC(C)(C)CN1CCN(CCCc2ccccc2)C(CCO)C1` (centres undefined), -4.44% (inactive); under `CCc1cc(CNC(=O)CC2C(=O)NCCN2Cc2c(F)cccc2Cl)on1` (centres undefined), -1.45% (inactive). As for `Oc1ccc(/C=N/NC(=S)Nc2cccnc2)c(O)c1`, the figure is 29.1% (inactive); as for `Oc1ccc(/C=N/NC(=S)Nc2cccnc2)c(O)c1O`, 8.35% (inactive); as for `CCn1c(CNC(=O)C2CCCCC2)cc2cc(C)ccc21`, -0.55% (inactive). Take `COc1ccc(C(=O)C2CCCN(C(=O)C3CCOCC3)C2)c(C)c1` (centres undefined): the inhibition was 4.46% (inactive). As for `CCCCCc1ccc(OCCCC[n+]2ccc(C)cc2)c(CCCCC)c1`, the figure is 15.8% (inactive). For the compound `CCCCCc1ccc(OCCCC[n+]2cccc(C)c2)c(CCCCC)c1`, the inhibition is 3.26% (inactive). On to `CCCCCc1ccc(OCCCC[n+]2ccccc2)c(CCCCC)c1`, for which the inhibition was 3.64% (inactive). For `C[n+]1cn(Cc2cc(Cl)ccc2OC(F)F)c2ccccc21`, the inhibition is -3.69% (inactive). As for `O=C1CC(C(=O)Nc2ccccc2)N=C(N2CCCCC2)N1` (centres undefined), the figure is 0.85% (inactive). On to `OCC[C@H]1C[C@@H](O)[C@H](O)[C@]2(CCCCO2)O1`, for which the inhibition was -4.87% (inactive).

As to `O=C(Cn1cc(SCc2cccc(Cl)c2)c2ccccc21)N1CCOCC1`, the inhibition was -8.83% (inactive).

Regarding `CC(C)c1ccc(C2NC(=S)NC3=C2C(=O)CCC3)cc1` (centres undefined), the inhibition was 1.24% (inactive). As for `CCOC(=O)/C=c1\s/c(=C\c2ccc(C(F)(F)F)cc2)c(=O)n1CC(=O)NCc1ccco1`, the figure is -2.01% (inactive); as for `Cc1c(-n2cc(C(=O)O)c(=O)c3cc(F)c(N4CCCC(O)C4)c(F)c32)c(=O)n(-c2ccccc2)n1C` (centres undefined), 2.04% (inactive); as for `S=C(NC1CC2CCC1C2)N1CCN(c2cccc(Cl)c2)CC1` (centres undefined), -2.31% (inactive).

For the compound `O=S(=O)(c1ccc(F)c(F)c1F)N1CCN(C(=S)NC2CC3CCC2C3)CC1` (centres undefined), the inhibition is -4.07% (inactive). On to `COC(=O)CC1C(=O)NCCN1C(=S)Nc1ccc(F)cc1` (centres undefined), for which the inhibition is 0.13% (inactive). As for `CCn1cc(C(=O)O)c(=O)c2cnc(N3CCN(C(=S)Nc4ccc(F)cc4)CC3)nc21`, the figure is -3.34% (inactive); as for `CCn1cc(C(=O)O)c(=O)c2cnc(N3CCN(C(=S)Nc4ccccc4C(F)(F)F)CC3)nc21`, 3.15% (inactive). Under `CCOC(=O)c1cn(-c2nc(-c3ccc(Cl)cc3)cs2)c2c(F)c(N3CC(C)OC(C)C3)c(F)cc2c1=O` (centres undefined) stands 10.3% (inactive).

The values are drawn from PubChem BioAssay AID1863 (Southern Research Specialized Biocontainment Screening …, 2009).
